PLK1 PBD block: PLK1 (human) polo-box domain binding inhibition; hit rate 2.8% among 360,000; AID 720504; Potency, µM, for the others: max response, negative = inhibition, usual class: inhibitors; Plk1 PBD binding of FITC phosphopeptide, fluorescence polarization; P53350; also: series mostly up to about 57 µM; % is scaled to controls: 0 for no effect and ±100 for the full control effect; nearly all actives have a fitted effect of over 65% in size
BAZ2B inh: BAZ2B (human) inhibition; Potency, µM (titrated, usually from 114 µM), without a hit: top-dose activity change, negative = inhibition, usual class: inhibitors; AlphaScreen BAZ2B-H3K14Ac peptide displacement; hit rate 4.4% among 360,000; Q9UIF8; also: % is scaled to controls: 0 for no effect and ±100 for the full control effect; nearly all actives have a fitted effect of over 60% in size
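AlphaScreen displacement: compounds (up to 110uM) incubated 30 min at room temperature with a preformed 50 nM BAZ2B/50 nM biotinylated H3K14Ac peptide complex in PBS pH 7.4 with Tween-20. Donor and acceptor beads at 10 ug/mL final added, 20 min light-protected before reading.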
G9a inh: G9a (human) methyltransferase inhibition; Q96KQ7; G9a H3K9 monomethylation, AlphaScreen, 2 h; Potency, µM (doses to about 102 µM), inactives show at the highest dose activity, negative = inhibition, usual class: inhibitors; hit rate 8.8% among 350,000; also: % is scaled to controls: 0 for no effect and ±100 for the full control effect; nearly all actives have a fitted effect of over 75% in size
Target sequence (Q96KQ7 913-1193 limits assumed): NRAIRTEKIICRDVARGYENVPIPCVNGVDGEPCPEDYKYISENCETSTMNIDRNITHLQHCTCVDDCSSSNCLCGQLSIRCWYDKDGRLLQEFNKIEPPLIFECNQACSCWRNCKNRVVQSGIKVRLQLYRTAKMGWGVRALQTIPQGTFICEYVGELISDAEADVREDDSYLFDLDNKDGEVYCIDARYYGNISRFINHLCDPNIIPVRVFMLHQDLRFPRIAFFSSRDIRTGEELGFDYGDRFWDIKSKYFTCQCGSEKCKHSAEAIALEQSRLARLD
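Compounds were preincubated with 20 nM G9a for 15 min, after which biotinylated H3K9 peptide (500 nM) and SAM (20 uM) started a 2 h room-temperature reaction. Monomethylated product was quantified by antibody-based AlphaScreen chemiluminescence.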
Sfp inh: Sfp phosphopantetheinyl transferase inhibition | Q9F4F7 | Biochemical Sfp PPTase activity, qHTS | Potency, µM, for inactives: largest response in the series, negative = inhibition, hits mostly inhibitors | hit rate 3.5% among 310,000;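 also: the enzyme is Sfp with the accession as filed and its product quenches rhodamine fluorescence; 0% = enzyme reaction without inhibitor and -100% = no enzyme wells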
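Compounds were incubated with enzyme (final 15 nM) for 15 min at room temperature before substrate addition started the reaction. Fluorescence at 525 nm excitation, 598 nm emission was recorded immediately and after 30 minutes.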
HP1b chromo inh: inhibitors of HP1-beta chromodomain binding to methylated histone tails; hit rate 0.56% among 390,000; P83916; AlphaScreen HP1-beta / biotin-H3K9me3 peptide binding; Potency, µM (titrated, usually from 114 µM), without a hit: top-dose activity change, negative = inhibition, actives largely listed as inhibitors; also: nearly all actives have a fitted effect of over 70% in size
Target sequence (P83916 whole entry, looked up): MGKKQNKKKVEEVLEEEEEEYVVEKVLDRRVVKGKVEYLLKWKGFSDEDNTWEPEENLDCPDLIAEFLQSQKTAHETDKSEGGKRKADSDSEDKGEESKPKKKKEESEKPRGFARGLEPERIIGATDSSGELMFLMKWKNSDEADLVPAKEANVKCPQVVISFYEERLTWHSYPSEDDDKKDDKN
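Compound inhibition of the preformed complex between 50 nM HP1-beta and 50 nM biotinylated H3K9me3 peptide was read by AlphaScreen. Buffer was PBS pH 7.4 with 0.01% Tween-20. Incubations ran 30 min at room temperature, with 10 ug/mL donor/acceptor beads.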
JMJD2A Tudor inh: inhibitors of human JMJD2A Tudor domain | hit rate 4.4% among 390,000 | O75164 | AlphaScreen JMJD2A-Tudor / H3K4me3 peptide binding | Potency, µM (top dose mostly 114 µM), inactives show at the top dose activity change, negative = inhibition, usual class: inhibitors | AID 504339; also: % is scaled to controls: 0 for no effect and ±100 for the full control effect; nearly all actives have a fitted effect of over 50% in size
The depositor's hits bear a star; ? = inconclusive; nt = no result given; [ ] = another dose, or the depositor's remark. The list is not random: actives were taken first. Their share in the collection is about 12%. Calls follow the shape of the dose curve; as a rule, active = well fitted curve in the direction sought with a large enough effect; inconclusive = small, poorly fitted or top-dose-only effect, or another doubt; inactive = no such curve, though single readings can be large; an effect the other way counts as inactive or inconclusive. Potency is read from the fitted curve at half-maximal effect.

SMILES	PLK1 PBD block	BAZ2B inh	G9a inh	Sfp inh	HP1b chromo inh	JMJD2A Tudor inh
CN1CCN(C(=S)NCCc2ccccc2)CC1	-2.1%	44.7µM*	6.31µM*	-21.5%	56.2µM*	4.47µM*
Cc1[nH]c(N=Nc2ccccc2)nc1N=Nc1ccccc1	-0.9%	6.31µM*	7.94µM*	-17.9%	?	7.94µM*
Cc1cc(C)cc(NC(=O)c2cc(CN3CCCC3)on2)c1	nt	-22.3%	-6.0%[59 µM]	nt	-16.6%	-32.7%
CN(CC(=O)Nc1cccc(F)c1)C(=O)CCc1nc2ccccc2c(=O)[nH]1	3.6%	12.2%	44.7µM*	nt	11.0%	-18.5%
Cc1cccc(N2C(S)=C(C#N)C(=O)NC23CCCCC3)c1	3.9%	?	?	79.4µM*	34.6%	-17.7%
COc1ccc(C2(O)C(=O)Nc3ccc(C)cc32)cc1OC (stereo unspecified)	-3.8%	-0.5%	23.0%[2.33 µM]	14.2%	19.1%	-4.9%
Cc1ccc(Cl)cc1NC(=O)CSc1ccc(C(=O)O)cn1	nt	2.9%	9.4%[59 µM]	nt	54.0%	13.5%
S=c1nc(-c2ccco2)[nH][nH]1	-15.3%	?	1.78µM*	28.2µM*	?	7.08µM*
O=[N+]([O-])c1ccc(C2Nc3cccc4cccc(c34)N2)cc1	-7.5%	44.7µM*	28.2µM*	22.4µM*	?	?
c1ccc(C[C@H]2CN=C(Nc3ccccc3)N2CCCC2CCCC2)cc1	-21.2%	?	44.7µM*	-27.1%	25.7%	-29.6%
Cc1cccc(Nc2nc(N)nc(CN3CCN(c4ccccc4)CC3)n2)c1	-6.2%	-112.0%	?	-4.6%	?	56.2µM*
COc1cc(/C=N/c2oc(C)c(C)c2C#N)cc(Br)c1O	16.9%	?	10µM*	-2.3%	-18.3%	?
O=C(O)CCC(=O)CCC(=O)c1ccc(Cl)cc1	-7.3%	-6.1%	?	?	33.9%	-12.3%
Cc1nn(-c2ccccc2)c(N)c1N=O	-5.8%	-14.5%	11.2%	5.4%	26.5%	-14.0%
Cc1ccc(S(=O)(=O)N2CCN(C(=S)NCC3CCCO3)CC2)cc1 (stereo unspecified)	-3.6%	-7.2%	-2.5%	nt	30.4%	-14.5%
O=c1ccn(CCCBr)c(=O)[nH]1	1.8%	-3.6%	39.8µM*	20.1%	39.2%	4.1%
CCN1CCN(c2oc(-c3ccc(OC)cc3)nc2C#N)CC1	-1.1%	nt	nt	nt	5.0%	-19.9%
COC(=O)c1ccccc1NC1=C/C(=N\S(=O)(=O)c2ccc(C(=O)O)cc2)c2ccccc2C1=O	?	8.91µM*	8.91µM*	56.2µM*	15.8µM*	20µM*
O=C(NCCc1ccc(Cl)cc1)c1cnc2sc(N3CCCC3)nn2c1=O	nt	-3.4%	5.0%[59 µM]	nt	-4.5%	-1.3%
C[n+]1cccc2c(Br)ccc([O-])c21	?	22.3%	nt	56.2µM*	24.3%	-28.7%
CC(CNC(=O)c1cc2cc(S(=O)(=O)N3CCCCC3)ccc2n1C)c1ccccc1 (stereo unspecified)	nt	1.4%	1.6%[59 µM]	nt	14.6%[57 µM]	-21.4%
O=C(CC1C(=O)N(c2ccccc2)C(=O)N1Cc1ccc2c(c1)OCO2)Nc1ccccc1 (stereo unspecified)	nt	-14.4%	-5.0%[59 µM]	nt	29.7%	-16.6%
COc1ccc2[nH]c3c(c2c1)CCNC3c1ccc([N+](=O)[O-])o1 (stereo unspecified)	?	?	31.6µM*	50.1µM*	-8.8%	50.1µM*
Cc1ccnc(SCc2cc(=O)c(OC(=O)c3ccc(Br)o3)co2)n1	-25.9%	-1.1%	-7.0%	-2.0%	49.9%	-7.5%
Nc1nc2c(s1)CC(c1ccccc1)CC2 (stereo unspecified)	?	?	50.1µM*	1.9%	-2.0%	5.5%[11.4 µM]
SMILES	PLK1 PBD block	BAZ2B inh	G9a inh	Sfp inh	HP1b chromo inh	JMJD2A Tudor inh
Fc1ccccc1N1CCN(c2ncnc3onc(-c4ccc(Cl)cc4)c23)CC1	nt	-12.8%	-7.9%[59 µM]	nt	35.1%	-2.0%
Cc1cc(C)n(-c2ccc(NC(=O)C3CCCCN3Cc3cccc4c3OCO4)cc2)n1 (stereo unspecified)	3.1%	-29.1%	-12.5%	3.4%	19.0%	-24.8%
Cc1[nH]c2ccc(C(=O)NCCc3ccccc3Cl)cc2c1C	nt	?	-9.3%[59 µM]	nt	-5.6%	-34.1%
CCn1c(SCC(=O)Nc2cccc(C)c2)nc2c(c1=O)SC(C)C2 (stereo unspecified)	-10.7%	-25.3%	50.1µM*	11.8%	22.3%	-35.2%
N=C1S/C(=C\c2cn[nH]c2-c2ccc(F)cc2)C(=O)N1c1ccccc1F	26.7µM*	-1.6%	-5.5%	-0.6%	5.6%	89.1µM*
CN(CC(=O)Nc1cccc(F)c1)C(=O)c1ccccc1OCCOc1ccccc1	-0.8%	5.6%	-0.6%	nt	14.3%	-9.0%
CCN(CC)C(=O)C1=C(C)N(CCCOC)C(=O)C(CC(=O)NCCN2CCOCC2)C1 (stereo unspecified)	-16.9%	nt	nt	nt	nt	nt
C=CC[n+]1c(/C=C2\C=Cc3cc(C)ccc3N2CC)ccc2ccccc21	-2.1%	35.5µM*	28.2µM*	-13.1%	?	50.1µM*
COc1ccc(CC(N)C(=O)N[C@H]2[C@@H](O)[C@H](n3cnc4c(N(C)C)ncnc43)O[C@@H]2CO)cc1 (stereo partly specified)	nt	nt	-5.2%[59 µM]	8.6%	nt	nt
CCC1CCCCC1	nt	nt	nt	13.2%	nt	nt
OCCN1CCN(C(=S)Nc2ccc(SC(F)F)cc2)CC1	-1.8%	-2.8%	3.3%	2.1%	34.1%	-2.3%
CN(C1=C(NC(=O)c2ccc(Cl)cc2)C(=O)c2ccccc2C1=O)c1ccccc1	9.7%	8.91µM*	8.91µM*	-4.4%	-91.4%	4.47µM*
CC(=O)Nc1ccc(SCC(=O)Nc2cc(C)on2)cc1	23.8µM*	5.4%	44.7µM*	?	46.2%	0.3%
CCN(CC)S(=O)(=O)c1nnc(NC(=O)COc2cccc(C)c2)s1	nt	?	-40.7%[59 µM]	nt	18.3%	-27.6%
O=C(NCc1cccnc1)c1cccc(S(=O)(=O)Nc2cccc(Cl)c2)c1	1.4%	7.5%	10.9%[59 µM]	nt	31.4%	-10.4%
COc1cccc(C(=S)N2CCCC2)c1OC	23.8µM*	4.9%	8.91µM*	50.1µM*	?	-1.7%
O=c1cc(CN2CCN(c3ccccn3)CC2)nc2sccn12	-16.8%	-21.2%	-41.4%	8.9%	6.5%	-22.8%
Cc1nc2ccccc2c(=O)n1/N=C/c1ccccc1F	-4.7%	4.8%	-0.7%	11.9%	21.1%	2.1%
Cc1ccc(S(=O)(=O)c2ccc([N+](=O)[O-])o2)cc1	0.844µM*	nt	nt	nt	-14.3%	?
Cc1ccc(NC(=O)C(CC(C)C)NC(N)=O)cc1 (stereo unspecified)	1.9%	11.0%	16.2%[59 µM]	6.2%	20.3%	0.0%
